# The list is not random: actives were taken first. Their share in the collection is about 3.6%.
# TRHR agonist-1 – activates the human TRH receptor; P34981; TRHR cells, calcium flux fluo-8, FDSS agonist mode; 360,000 tested, 0.18% active; activation, % at 2 µM; AID 493084; in the data active means activation above about 30%
#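 In this calcium-flux screen, cells bearing human TRHR are dye-loaded with fluo-8, baselined for 10 cycles, then exposed to library compounds; positive kinetic calcium responses during the agonist phase mark hits, with TRH as control.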
# TRHR enhancer-1 – allosteric enhancers of human TRH receptor; TRHR cells, fluo-8 calcium fluorescence, EC20 TRH enhancement; enhancement, % at 2 µM; 360,000 tested, 0.66% active; AID 493056; in the data active means enhancement above about 30%
#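 Enhancer read-out: after compound pinning and an initial kinetic agonist-mode read, an EC20 of TRH (10 nM final) was injected and fluo-8 calcium signal (Ex 480/Em 530) followed at 1 s/cycle for 100 cycles in TRHR-expressing cells.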
# D1 ag – activates the human D1 dopamine receptor. HEK293 T-REx D1 cells, calcium flux, agonist mode. activation, % at 2 µM. 360,000 tested, 1% active. P21728. AID 504660; in the data active means activation above about 30%
# Target sequence (P21728 whole entry, looked up): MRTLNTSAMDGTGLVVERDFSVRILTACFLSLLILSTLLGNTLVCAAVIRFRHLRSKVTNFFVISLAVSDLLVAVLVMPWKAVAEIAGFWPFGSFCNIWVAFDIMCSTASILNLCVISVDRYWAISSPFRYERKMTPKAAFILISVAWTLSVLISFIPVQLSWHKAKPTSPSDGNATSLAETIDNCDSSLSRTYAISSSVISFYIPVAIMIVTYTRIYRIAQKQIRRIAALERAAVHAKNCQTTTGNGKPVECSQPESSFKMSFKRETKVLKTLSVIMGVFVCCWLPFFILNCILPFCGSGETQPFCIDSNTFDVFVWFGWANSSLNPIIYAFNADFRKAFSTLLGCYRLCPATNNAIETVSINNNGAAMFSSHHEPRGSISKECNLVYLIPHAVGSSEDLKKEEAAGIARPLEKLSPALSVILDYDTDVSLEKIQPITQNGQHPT
#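 Inducible HEK293 T-REx D1 cells, force-coupled to calcium signalling, were plated at 4000 cells/well with tetracycline and held overnight at 30 C. After no-wash calcium dye loading, compound-evoked calcium rise over 180 s flagged agonists.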
# D1 potentiator – potentiators of human D1 dopamine receptor; HEK293 TREx D1 cells, calcium flux, dopamine EC20 potentiation; potentiation, % at 10 µM; 360,000 tested, 0.036% active; AID 504651; in the data active means potentiation above about 30%
# D1 antagonist – antagonists of human D1 dopamine receptor | P21728 | 360,000 tested, 3.2% active | AID 504652 | activity change, negative = inhibition, % at 10 µM | HEK293 TREx D1 cells, calcium flux, dopamine EC80; stronger effect = lower value; in the data active means activity change below about -30%
#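 Calcium flux readout: force-coupled, inducible Hek293 Trex D1 line, cells induced overnight at 30 C with tetracycline, dye-loaded 30–90 min at RT. Antagonism scored against EC80 dopamine challenge given 180 s after compound.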
# LDHA inh – blocks human lactate dehydrogenase A | AID 1347041 | purified LDHA, NADH/diaphorase-resazurin fluorescence; stronger effect = lower value | activity change, % (values are at about 110 or 230 µM) | 480,000 tested, 0.15% active; in the data active means activity change below about -30%; inconclusive means mostly about -25% to -30%
#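 Resorufin fluorescence (ex540/em590), read at 0 and 20 min after diaphorase/resazurin addition, reports the NADH left after a 5 min room-temperature reaction of 2 nM human LDH5 with 0.06 mM NADH and 0.2 mM pyruvate.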
# TRHR enhancer-2 – confirmation of human TRH receptor allosteric enhancers | shares compounds with TRHR enhancer-1 | TRH receptor cell assay, enhancer confirmation qHTS | activity change, negative = inhibition, % at 46.1 µM | 970 tested, under 10 active | AID 493076;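 further: compound effect scored on response to added TRH at EC20 of 10 nM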
# TRHR agonist-2 – confirmation of human TRH receptor agonists. TRHR-expressing cells, agonist activation read-out. 970 tested, 8% active. Potency, µM (titrated, usually from 46.1 µM), hits mostly activators. shares compounds with TRHR enhancer-1; further: nearly all actives have a fitted effect of over 75% in size
# Hits are given with their value; – = inactive; ? = inconclusive; · = not tested or not shown; ! = repeats disagree. Unless noted, the call rests on the fitted dose curve; in most records, active means well fitted curve in the direction sought with a large enough effect; inconclusive means small, poorly fitted or top-dose-only effect, or another doubt; inactive means no such curve, though single readings can be large; an effect the other way counts as inactive or inconclusive.
SMILES,TRHR agonist-1,TRHR enhancer-1,D1 ag,D1 potentiator,D1 antagonist,LDHA inh,TRHR enhancer-2,TRHR agonist-2
CN(Cc1cnn(C)c1)Cc1nc(COc2ccccc2)no1,–,46,–,–,–,–,–,–
CC(C)NC(=O)CNC(=O)c1cc2cc(F)ccc2[nH]1,·,·,·,·,·,–,·,·
Cc1ccc(C)c(NC(NC(=O)c2ccc(Br)cc2)C(Cl)(Cl)Cl)c1 (stereo not drawn),·,·,·,·,·,–,·,·
Cn1c(N)c(C(=O)COC(=O)CCC2CCCCC2)c(=O)n(C)c1=O,–,45.6,–,–,–,–,–,–
CCN1CCN(Cc2c(O)ccc3c2O/C(=C\c2ccc(C)cc2)C3=O)CC1,–,–,–,–,–,–,–,?
O=C(NC1CC1)C1=NOC(CNc2ncc(C(F)(F)F)cc2Cl)C1 (stereo not drawn),–,46.3,–,–,–,–,–,–
Cc1nn(CC(=O)NCc2ccc(Cl)cc2)c(=O)c2cc3sccc3n12,–,–,–,–,–,–,·,·
CCC(C(=O)NCc1cccnc1)c1ccccc1 (stereo not drawn),–,42,–,–,–,–,–,–
Cc1cc(=O)c(C(=O)O)nn1-c1cccc(C(F)(F)F)c1,–,–,–,–,–,–,·,·
COCCn1c(-n2nc(C)cc2C)nc2c1c(=O)n(CC(=O)OC)c(=O)n2C,·,·,·,·,·,–,·,·
CC(C)CN(C(=O)c1cc2c(s1)CCCCC2)c1c(N)n(CC(C)C)c(=O)[nH]c1=O,·,·,·,·,·,–,·,·
S=C(Nc1ccc(Cl)cc1)N1CCN(C2CCCCC2)CC1,–,53,–,–,–,–,–,–
Cc1ccc(Nc2nc(N3CCN(CCO)CC3)nc3c2cnn3-c2ccccc2)cc1,·,·,·,·,·,–,·,·
NC(=O)CSc1nnc(SCc2ccc(F)cc2)s1,31,–,–,–,·,–,–,–
CCCCCc1ccc(OCCCC[n+]2ccc(C)cc2)c(CCCCC)c1,35,–,202,–,–,–,–,?
CCONC(=O)NC(c1ccc(OC)cc1)C(C)C (stereo not drawn),·,·,·,·,·,–,·,·
CN(C)/C=C1\C=Cc2ccccc21,·,·,·,·,·,–,·,·
CC(C)(/C=N/O)/[N+]([O-])=C/c1ccc(Cl)cc1Cl,·,·,·,·,·,–,·,·
CCCCn1c(=O)n(CC(=O)Nc2ccccc2)c(=O)c2c1ncn2Cc1ccco1,·,·,·,·,·,–,·,·
COCCn1c(-n2nc(C)c(C)c2C)nc2c1c(=O)[nH]c(=O)n2C,·,·,·,·,·,–,·,·
CCOc1ccc(OCc2ccc(C(=O)N3CCOCC3)cc2)cc1,–,–,–,–,–,–,·,·
Cc1cc2oc(=O)cc(CN3CCN(c4ccc(F)cc4)CC3)c2cc1O,·,·,·,·,·,–,·,·
COc1ccc(C)cc1S(=O)(=O)N1CCC2(CC1)OCCN2S(=O)(=O)c1cccs1,–,66,–,–,–,–,?,–
Cc1ccc2cc3c(NC(=O)C4CCCO4)nn(CC(C)C)c3nc2c1 (stereo not drawn),–,47,–,–,·,–,?,–
Cc1ccc2cc(COC(=O)C3CCCO3)c(=O)[nH]c2c1 (stereo not drawn),–,45,–,–,–,–,–,–
SMILES,TRHR agonist-1,TRHR enhancer-1,D1 ag,D1 potentiator,D1 antagonist,LDHA inh,TRHR enhancer-2,TRHR agonist-2
COc1cc(OC)cc(C(=O)Nc2ccc(NS(=O)(=O)c3ccc4c(c3)OCCCO4)cc2)c1,·,·,·,·,·,–,·,·
O=S(=O)(Nc1ncnc2c1oc1ccccc12)c1ccc(Cl)s1,–,51,–,–,–,–,–,–
CC(NC(=S)NC(=O)c1ccccc1Br)c1ccccc1 (stereo not drawn),–,47,–,–,–,–,–,–
COc1cc(/C=C2/C(=O)NN(c3cccc(C)c3)C2=O)ccc1OC(=O)c1ccco1,–,52,–,–,–,–,–,–
CCOc1ccc2c(c1)O/C(=C\c1ccccc1OS(C)(=O)=O)C2=O,·,·,·,·,·,–,·,·
CCCCNS(=O)(=O)c1ccc(NC(=O)C(Sc2ccccc2)c2ccccc2)cc1 (stereo not drawn),–,–,–,–,–,–,–,?
O=C(NCc1ccco1)c1cc([N+](=O)[O-])cc([N+](=O)[O-])c1,–,–,–,–,–,–,·,·
COc1cc2c(cc1NC(=O)Cc1ccccc1C)oc1ccccc12,·,·,·,·,·,–,·,·
Cc1cccc(C(=O)N/N=C/c2cc(Br)c(Br)o2)c1,–,54,–,–,-59,–,–,–
COc1cc(C(=O)Nc2c(NCc3ccccc3)c3ccccc3oc2=O)ccc1OC(C)=O,·,·,·,·,·,–,·,·
CCCNC(=O)c1nc(C)n(-c2cc(Cl)cc(Cl)c2)n1,–,–,–,–,–,–,·,·
CCN(CC)C(=O)C1CCN(c2ncnc3c2cnn3-c2ccc(C)cc2C)CC1,–,44.5,–,–,–,–,–,–
CCCCn1nc(C(=O)N2CCCSc3ccccc32)c2ccccc2c1=O,·,·,·,·,·,–,·,·
CCC(=O)c1cc(-c2nc3ccccc3n2C)n(C)c1,–,–,–,–,–,–,·,·
NS(=O)(=O)c1ccc(NC(=O)CN2CCc3ccccc32)cc1,–,56,–,–,–,–,–,–
N#CCCN(C(=O)CN1CCCC1c1ccc(Cl)c(Cl)c1)c1ccccc1F (stereo not drawn),·,·,·,·,·,–,·,·
CN1CCN(C(=O)CSc2ccc(Cl)cc2)CC1,–,43,–,–,–,–,–,–
O=C(CN1CCCC1)N1c2ccccc2Sc2ccc(Cl)cc21,–,47,–,–,–,–,–,–
OCCc1ccc(O)c(-n2nc3ccccc3n2)c1,–,44,–,–,–,–,–,–
COc1cccc(C2=NC(C)(C)NC(c3ccccc3O)C2)c1 (stereo not drawn),–,42,–,–,–,–,–,–
CC1C(=O)N2CCCc3cc(S(=O)(=O)Nc4ccccc4F)cc1c32 (stereo not drawn),–,–,–,–,–,–,·,·
Cc1ccc(C(=O)NCc2ccncc2)cc1S(=O)(=O)N1CCOCC1,–,44,–,–,–,–,–,–
COc1ccc(N2CCN(CC(=O)N3c4ccccc4CC3C)CC2)cc1 (stereo not drawn),–,41,–,–,–,–,?,–
O=c1c(S(=O)(=O)c2ccccc2)cn(Cc2ccc(F)cc2)c2cc(N3CCCC3)c(F)cc12,–,77,–,–,–,–,–,–
Cc1nn(C)cc1S(=O)(=O)Nc1ncccn1,–,41,–,–,–,–,–,–
O=C(NC1CCN(Cc2ccccc2)CC1)c1ccccc1Cl,–,–,–,–,–,–,·,·
O=S(=O)(NCC1(N2CCOCC2)CCCCC1)c1ccc(Cl)cc1C(F)(F)F,46,–,–,–,–,–,–,?
O=C(CSc1ncnc2c1sc1cccc(F)c12)NC1CCCCC1,·,·,·,·,·,–,·,·
Cc1cccc(NC(=O)N2CCN(Cc3nc(-c4cccc(C(F)(F)F)c4)no3)CC2)c1,·,·,·,·,·,–,·,·
CCCC(=O)Nc1ccc(O)c(-c2nc3cc(C)cc(C)c3o2)c1,·,·,·,·,·,–,·,·

# Assay outcomes as filed in PubChem BioAssay.
